# Shiga inhibitor = inhibitors of Shiga toxin in Vero cells. actives 9.2% (n = 290,000). inhibition, % at 38.7 µM. Vero cells, Shiga toxin protein synthesis inhibition reporter; in the data active = inhibition mostly above about 28%, no sharp cut-off; inactive = mostly below about 43%; also: 0% is about no effect
# Sm TGR inh = blocks Schistosoma mansoni thioredoxin glutathione reductase. Q962Y6. purified TGR, DTNB reduction, TNB absorbance 405 nm. Potency, µM (titrated, usually from 114 µM), for inactives: at the highest dose activity change, negative = inhibition, actives largely listed as inhibitors. actives 3% (n = 360,000); active = well fitted inhibition curve with a large enough effect; inconclusive = small, poorly fitted or top-dose-only effect; inactive = no such curve, though single readings can be large or run the other way; also: potency is read from the fitted curve at half-maximal effect; % is scaled to controls: 0 for no effect and ±100 for the full control effect; nearly all actives have a fitted effect of over 60% in size
#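 First, TGR (20 nM dispensed) and NADPH were mixed with compound. Second, a 15 min room-temperature incubation followed. Third, further NADPH and then DTNB were added to start the reaction. Finally, TNB absorbance was monitored kinetically.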
# FMDV antiviral = antivirals against foot and mouth disease virus; FMDV antiviral cell-based qHTS; Potency, µM (doses to about 57.9 µM), without a hit: top-dose activity change, negative = inhibition, most hits filed as inhibitors; actives 1.2% (n = 410,000); AID 1159524; calls by dose curve; tested in HEK293T cells; also: read-out not given here; potency is read from the fitted curve at half-maximal effect; % is scaled to controls: 0 for no effect and ±100 for the full control effect; nearly all actives have a fitted effect of over 45% in size
# Cycloheximide cs = counter-screen hit for Shiga toxin inhibitors, cycloheximide. cell reporter, cycloheximide protein synthesis inhibition counterscreen. max response, %. actives 12% (n = 300,000). AID 2314; in the data active = max response mostly above about 13%, no sharp cut-off; inactive = mostly below about 14%; also: read at 38.3 µM for the half of the compounds with a filed dose; 0% is about no effect
# Numbers without * were called inactive; ? = inconclusive; · = not tested or not shown. Only some compounds are listed: those with a hit (about 12% of all), similar ones and a draw of the others.
SMILES,Shiga inhibitor,Sm TGR inh,FMDV antiviral,Cycloheximide cs
COc1ccc(NC(=O)N2CCc3c(sc4c3CCCC4)C2c2ccc(F)cc2)cc1 (centres undefined),·,-2%,-12%,·
CC(=O)c1cccc(NC(=O)c2cc3sc(Cl)cc3n2C)c1,·,6%,20%,·
COCCCNc1nc2c(S(=O)(=O)c3ccc(C)c(C)c3)nnn2c2ccc(Cl)cc12,·,2%,-7%,·
COc1cccc(CNc2ccc(N3CCCCC3)cc2)c1OC,34*,25µM*,23%,30*
O=[N+]([O-])/C(C(Cl)=C(Cl)Cl)=C(/Sc1ccccc1)N1CCCCC1,2,28µM*,?,28
Cc1ccc2nc(-c3cccc(Br)c3)cc(C(=O)NC3=NCCS3)c2c1,76*,·,19%,15
C=CCC1(CC=C)CCCN1C(=O)C1CCC(=O)N(CCc2ccc(OC)cc2)C1 (centres undefined),78*,-19%,31%,53*
Cc1c(C(=O)OC(C)C)sc(N)c1C(=O)OC(C)C,107*,5%,12%,32*
CC(C)(C)OC(=O)N1CCC(c2c(C(=O)Nc3ccc4c(c3)OCO4)cnn2-c2ccc(F)cc2F)CC1,·,-3%,18%,·
CS(=O)(=O)Nc1cccc(-c2cc(Nc3ccccc3)ncn2)c1,·,·,38%,·
CC(=O)c1cccc(NC(=O)c2ccc(NS(C)(=O)=O)cc2)c1,6,-24%,2%,7
O=C(c1ccco1)N1CCN(c2ncnc3sc4c(c23)CCC4)CC1,23,11µM*,?,-5
c1ccc(C2=NOC(c3nnc(-c4ccccc4)o3)C2)cc1 (centres undefined),·,·,33%,·
Cc1cccc(N=Nc2c(C)nn(-c3ccccc3)c2N)c1C,72*,6%,16%,77*
Cc1ccccc1-n1c(O)c(C(c2ccncc2)c2c(O)n(-c3ccccc3C)c(=O)[nH]c2=O)c(=O)[nH]c1=O,-8,1.1µM*,2%,1
CCn1ncc([N+](=O)[O-])c1C(=O)n1nc(C)cc1C,112*,-6%,49%,45*
COc1cccc(N2C(=O)CC(N3CCc4ccccc43)C2=O)c1 (centres undefined),35*,-2%,51%,24*
COC(=O)c1ccccc1NC(=S)NC(=O)c1ccc2c(c1)OCO2,3,11µM*,6%,11
C=CCC[C@H](Cc1ccc(F)cc1)C(=O)OC[C@@H](Cc1c[nH]c2ccccc12)NC(=O)[C@H](CC=C)CC(=O)N(CCO)Cc1ccccc1,·,·,40µM*,·
O=C(NCc1cccc(F)c1)c1ccc(-n2cnc3cccnc32)cc1,·,-6%,-1%,·
Cc1cc(CNCc2cn(C)nc2-c2ccc(Oc3ccccc3)cc2)on1,12,-17%,?,17*
CCOc1ccc(NC(=O)C(=O)NCCc2sc(-c3ccc(C)cc3)nc2C)cc1,·,6%,-17%,·
O=C(Nc1ccc2c(c1)OCCO2)c1cccs1,47*,0%,34%,55*
CCC(=O)c1ccc(OC(=O)N2CCOCC2)cc1,33*,6%,0%,23*
Cc1ccc(-c2ccccc2NC(=O)CCl)o1,51,32µM*,0%,16*
SMILES,Shiga inhibitor,Sm TGR inh,FMDV antiviral,Cycloheximide cs
COc1ccc(NC(=S)NC(=O)c2cncc(Br)c2)cc1,·,·,16%,·
ClC(Cl)(Cl)c1nc(N/N=C/c2ccncc2)c2ccccc2n1,-6,5%,0%,9
CN(C)c1ccccc1C(=O)c1ccccc1N(C)C,86*,-12%,83%,28*
COc1ccc2c(c1)CCC1C2=NN(/C(C)=C\C(C)=O)C1c1ccc(F)cc1 (centres undefined),60*,·,29%,62*
Cc1[nH]n(-c2ccccc2)c(=O)c1/C=N/c1nn[nH]n1,-12,11%,12%,-3
CSc1nsc(SCC(=O)Nc2ccc(O)c(C(=O)O)c2)n1,29,-5%,2%,-3
Cc1ccc(Cn2c(=O)c3cccnc3n(CC(=O)Nc3cc(Cl)ccc3C)c2=O)cc1,·,6%,-20%,·
O=C(NC(=S)Nc1ccc(CN2CCOCC2)cc1)c1cc2ccccc2o1,20,-16%,9%,6
CCOc1ccc(/C=N/N2C(C)CCCC2C)cc1 (centres undefined),50,6%,13%,37*
Cc1cc(C)c2nc(NC(=O)C3CC(=O)N(Cc4ccco4)C3)sc2c1 (centres undefined),-1,-25%,-13%,9
N#Cc1nc(COc2ccccc2)oc1N1CCCCC1,83*,4%,26%,51*
Cc1ccc(S(=O)(=O)NCC(c2ccco2)S(=O)(=O)c2ccccc2)cc1 (centres undefined),·,0.4µM*,24%,·
Cc1cc(C)c2nc(NC(=O)c3cc(C)on3)sc2c1,21,1%,1%,22*
O/N=C1/CCSc2ccccc21,11,10%,-7%,6
Cc1cc(C)nc(NC(=S)Nc2ccc(F)cc2F)c1,-14,0%,20%,2
O=C(Nc1ccc2c(c1)CCCN2C(=O)c1ccccc1)c1ccccc1,54*,5%,-18%,22*
Cc1ccc2[nH]c(C(=O)Nc3ccccc3)cc2c1,·,1%,14%,·
CSc1ncccc1-c1nc2ccccc2[nH]1,51,3%,42%,28*
CC(C)(O)[C@@H]1CCC[N+]2(C)CCCC[C@H]12 (some centres undefined),·,·,-10%,·
O=C(/C=C/Nc1ccc(F)cc1)c1ccc(Oc2ncccn2)cc1,38,0%,35%,15*
CN(CC(=O)N1CCN(c2ccc(F)cc2)CC1)S(=O)(=O)c1ccc(F)cc1,33*,15%,0%,14
Cc1ccc(C)c(NC(=O)c2cc(-c3cc(C)ccc3O)n[nH]2)c1,76*,-12%,63%,59*
Cc1ccc(-c2nnc(SCC(=O)Nc3nccs3)n2N)cc1,43*,0%,92%,30*
COc1ncc2nc(-c3ccc(F)cc3)c(=O)n(CCC#N)c2n1,·,·,-8%,·
COc1ccc(CC2C(=O)Nc3ccc(Br)cc32)cc1OC (centres undefined),·,12%,-27%,·
SMILES,Shiga inhibitor,Sm TGR inh,FMDV antiviral,Cycloheximide cs
O=C(c1cc(COc2ccc(F)cc2F)on1)N1CCSCC1,85*,15%,34%,58*
O=C(CCCC(=O)c1ccc(F)cc1)c1ccc(F)cc1,107*,-1%,55%,55*
OCC1(Cc2ccccc2)CCCN(Cc2ccc(-c3ccco3)cc2)C1 (centres undefined),-6,35µM*,-21%,2
Cc1ccnn1CC(=O)N/N=C/c1ccc2c(c1)OCO2,37,1%,9%,18*
Cc1nn(-c2ccccc2)c(N)c1N=Nc1ccccc1,77*,0%,-10%,74*
CCCCN(C)C(=O)C1CCCN(c2ncnc3onc(C)c23)C1 (centres undefined),·,10%,?,·
CCc1ccccc1NC(=O)c1cc(-c2ccco2)on1,32,-31%,4%,6
CCOc1ccc(OCC)c(NS(=O)(=O)c2c(C(=O)N3CCC(C)CC3)c(C)n(C)c2C)c1,·,9%,43%,·
Cc1ccccc1Cn1nnc(-c2ccc3c(c2)OCO3)n1,54*,2%,47%,49*
COc1cc(C(=O)O/N=C2\C=CC(=O)C(C)=C2)cc(OC)c1OC,101*,3.2µM*,?,71*
O=[N+]([O-])c1ccc(/C=N/Nc2ccccn2)cc1,60*,-3%,3%,20*

# High-throughput results (PubChem BioAssay)
